For 40 molecules, outcome and AC50 results are on record in PubChem BioAssay (EPA / NIEHS).

The term AC50 denotes the concentration at which the activity in the assay is half-maximal.

Structures are written as SMILES. Results filed as inconclusive are left out. The source made the active and inactive calls. How the source made its calls: active means hit-call score of the fitted dose curve at least 0.9, where 1 is the maximum; inconclusive means response in the unintended direction; inactive means score below 0.9.

The nature of this assay: Tanguay_ZF_120hpf_JAW_legacy: (Legacy) Oregon State University Tanguay Lab 120 Hour Post-fertilization zebrafish Assay for Jaw Malformation (AID 2283638).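 On AC50: active means more embryos with jaw malformation than DMSO controls.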 How it is done:
Tanguay_ZF_120hpf_legacy is a whole embryo, multiplexed endpoint assay using zebrafish larvae exposed for 120 hours post fertilization on a 96-well plate.Tanguay_ZF_120hpf_JAW_legacy is one of one assay component(s) measured or calculated from the Tanguay_ZF_120hpf_legacy assay. It is designed to make measurements of zebrafish development as detected with brightfield microscopy of developing zebrafish embryos.Data from the assay component Tanguay_ZF_120hpf_JAW_legacy was analyzed into 1 assay endpoints. This assay endpoint, Tanguay_ZF_120hpf_JAW_legacy, was analyzed in the positive analysis fitting direction relative to DMSO as the negative control and baseline of activity. Using a type of morphology reporter, gain-of-signal activity can be used to understand changes in developmentals as they relate to the whole embryo. To generalize the intended target to other relatable targets, this assay endpoint is annotated to the zebrafish development intended target family, where the subfamily is embryonic jaw development.
Zebrafish husbandry: Tropical 5D wild-type adult zebrafish were housed in at an approximate density of 1000 per 100 gallon tank at the Sinnhuber Aquatic Research Laboratory, Oregon State University, Corvallis, OR. Each tank was kept at standard laboratory conditions of 28C on a 14-h light/10-h dark photoperiod in fish water consisting of reverse osmosis water supplemented with a commercially available salt (Instant Ocean). Spawning funnels were placed into the tanks the night prior, and embryos were collected and staged. To increase bioavailability, the chorion was enzymatically removed using pronase (63.6mg/ml, >/= 3.5U/mg, Sigma-Aldrich: P5147) at 4 hours post fertilization (hpf) using a custom automated dechorionator.Chemical exposures: Six hpf dechorionated embryos were placed 1 embryo per well in a 96-well plate prefilled with 90 ul of EM using automated embryo placement systems (AEPS). Ten microliters of each row of dilution plate 2 was added to 2 exposure plates. The final DMSO concentration used was 0.64% (vol/vol). Thirty-two embryos were also exposed to 5uM trimethyltin chloride (positive control). Plates were sealed to prevent evaporation and foil covered to reduce light exposure and kept in a 28C incubator. Embryos were statically exposed until 120 hpf. At 24 hpf, embryos were assessed for photomotor response using a custom photomotor response analysis tool (PRAT) and for developmental toxicity endpoints (MO24: mortality at 24 hpf, DP: developmental progression, SM: spontaneous movement, and NC: notochord distortion). At 120 hpf, locomotor activity was measured using Viewpoint Zebralab and assessed for 18 endpoints. Zebrafish acquisition and analysis program (ZAAP), a custom program designed to inventory, acquire, and manage zebrafish data, was used to collect developmental endpoints as either present or absent (i.e., binary responses were recorded). If mortality occurred for an embryo (at either 24 or 120 hpf), the non-mortality endpoints were not measured.
Regarding `Cc1cc(Cc2ccc(N)c(C)c2)ccc1N`, the molecule was classed as inactive.

For `OCC(CO)n1cnc(-c2ccc(F)cc2)c1-c1ccnc(Oc2ccccc2)n1`, the molecule was classed as inactive. The same measure, in the same setting: as for `Nc1nc(Cl)nc2c1ncn2[C@H]1C[C@H](O)[C@@H](CO)O1`, the entry is “inactive”. The same measure, in the same setting: the value for `CCCCCCC(C=O)=Cc1ccccc1` was “inactive”.

In the case of `NCCOCCOCCN`, the outcome was inactive.

As to `Nc1nc(=S)c2[nH]cnc2[nH]1`, the molecule was classed as inactive. Still for that read-out and setting: the value for `CCCCCCCC(=O)OC` was “inactive”; that for `O=C(N[C@@H](c1ccccc1)[C@@H]1CCCCN1)c1cccc(C(F)(F)F)c1Cl` was “inactive”. The same measure, in the same setting: as for `C/C=C/c1ccc(OC)cc1`, the entry is “inactive”; as for `Cc1ccc(-c2cc(C(F)(F)F)nn2-c2ccc(S(N)(=O)=O)cc2)cc1`, “inactive”; as for `O=C(O)c1cccnc1`, “inactive”. With `COC(=O)CCCC(=O)OC`, the call was inactive. Turning to `CCCCc1nc2cccnc2n1Cc1ccc(-c2ccccc2-c2nnn[nH]2)cc1`, the molecule was classed as inactive. `O=C1O[C@H]([C@H](O)CO)C(O)=C1O`: the outcome was inactive. Same read-out and setting: as for `CSc1ccc(Oc2ccc(S(N)(=O)=O)cc2CN(C)C)cc1C`, the entry is “inactive”; as for `O=[Si]=O`, “inactive”. The same measure, in the same setting: the value for `O=C(O)CN(CC(=O)O)CC(=O)O` was “inactive”; that for `CC1=C(C)S(=O)(=O)CCS1(=O)=O` was “inactive”; that for `CC(C)c1cccc(C(C)C)c1` was “inactive”.

Regarding `CC(C)c1cccc(C(C)C)c1NC(=O)NS(=O)(=O)c1cc(C(C)(C)O)co1`, the molecule was called inactive. On the same count and under the same terms, the value for `O=C1OC(c2ccc(O)cc2)(c2ccc(O)cc2)c2ccccc21` was “inactive”; that for `CCCCCCCCCCCCCCCCO` was “inactive”. With `CCCCCCC(CCCCCCCCCCC(=O)OCC(COC(C)=O)OC(C)=O)OC(C)=O` (stereo not given), the molecule was called inactive. `N[C@@H](Cc1c[nH]c2ccccc12)C(=O)O`: the call was inactive. The same measure, in the same setting: the value for `CC(=O)[C@@]1(O)CC[C@H]2[C@@H]3CCC4=CC(=O)CC[C@]4(C)[C@H]3CC[C@@]21C` was “inactive”. Same read-out and setting: as for `CCc1nc(N)nc(N)c1-c1ccc(Cl)cc1`, the entry is “inactive”; as for `CCCCC(CC)CO` (stereo not given), “inactive”; as for `COc1ccc(OC(F)(F)F)cc1CN[C@H]1CCCN[C@H]1c1ccccc1`, “inactive”.

Turning to `CCC(C)N(C)C(=O)c1cc2ccccc2c(-c2ccccc2Cl)n1` (stereo not given), the outcome was inactive.

With `C/C=C/C=C/C(=O)O`, the outcome was inactive.

In the case of `c1ccc2occc2c1`, the call was inactive.

In the case of `O=C(Oc1ccccc1)c1cccc(C(=O)Oc2ccccc2)c1`, the result was inactive. As for `S=c1[nH]c2ccccc2s1`, the half-maximal activity concentration (AC50) was 10.7 µM (active). Take `CCCCC(CC)COC(=O)CCCCCCCC(=O)OCC(CC)CCCC` (stereo not given): the outcome was inactive. For `CN(C)C(=O)NC1(c2ccccc2)CCN(CC[C@@]2(c3ccc(F)c(F)c3)CN(C(=O)c3ccccc3)CCO2)CC1`, the call was inactive. On the same count and under the same terms, the value for `CC1(C)C(=O)NC(=O)N1CO` was “inactive”. Regarding `CC(=O)O`, the outcome was inactive. In the case of `NC=O`, the molecule was classed as inactive. As for `OCC(O)CO`, the molecule was classed as inactive. As for `NC1CCCCC1`, the result was inactive.
